Assay results as given in PubChem BioAssay (NCATS).
Inconclusive results are not listed. Entries that show only a call come without a potency. The source made the active and inactive calls. Calls follow the shape of the dose curve; as a rule, active = well fitted curve in the direction sought with a large enough effect; inconclusive = small, poorly fitted or top-dose-only effect, or another doubt; inactive = no such curve, though single readings can be large; an effect the other way counts as inactive or inconclusive.

Legend:
[1] = target: Aldehyde dehydrogenase, mitochondrial (Homo sapiens) (UniProt P05091); experiment: qHTS for Inhibitors of the Aldehyde Dehydrogenase Family (ALDH2) Primary screen (AID 2061308); details: ALDH2 enzyme inhibition qHTS, 1536-well; series mostly up to 56 µM; also: nearly all actives have a fitted effect of over 55% in size
[2] = target: Retinaldehyde dehydrogenase 3 (Homo sapiens) (UniProt P47895); experiment: qHTS for Inhibitors of the Aldehyde Dehydrogenase Family (ALDH1A3) Primary screen (AID 2061315); details: ALDH inhibition qHTS; series mostly up to 56 µM

Compound | Potency [1] | Potency [2]
NC(=O)C1CCN(c2nnc(-c3ccc4c(c3)OCCCO4)s2)CC1 | inactive | inactive
Cc1nc(N2CCOCC2)c2nc(-c3ccccc3)n(CC3CCN(C)CC3)c2n1 | inactive | inactive
CCNc1ncnc2ccc(-c3ccc4c(c3)OCO4)cc12 | inactive | inactive
Cn1c(SCC(=O)c2cc3ccccc3o2)nnc1-c1ccccc1 | inactive | inactive
COCCN(CCOC)c1nc(C)nc2c1nc(-c1ccccc1)n2CCCN(C)C | inactive | inactive
Cc1cc(-c2nnc3n2CCCCCCC3)c(C)n1-c1ccccc1 | inactive | inactive
FC(F)(F)c1ccccc1-c1nc(NCc2ccc(Cl)c(Cl)c2)c2ccccc2n1 | inactive | inactive
COc1ccc(C2Nc3ccccc3C(=O)N2Cc2ccccc2)cc1Oc1ccc(NC(C)=O)cc1 (stereo unspecified) | inactive | inactive
COc1cccc(C2c3c(ncn(-c4ccc(C(C)(C)C)cc4)c3=N)Oc3ccc4ccccc4c32)c1 (stereo unspecified) | inactive | inactive
O=C1Nc2ccccc2/C1=C\c1cc(Br)c(O)c(Br)c1 | inactive | inactive
Cc1ccc(-c2cc(C(=O)NCC[S+](=O)([O-])O)c3ccccc3n2)cc1C | inactive | inactive
Cn1ncc(Cl)c1-c1cc(C(=O)N[C@H](CN)Cc2ccc(F)c(F)c2)oc1Cl | inactive | inactive
CC(=O)c1ccc(N2CCN(S(=O)(=O)c3ccc4c(c3)CCC(=O)N4)CC2)cc1 | inactive | inactive
O=C1CCCC2=C1C(c1cccc(Cl)c1)N=C(Nc1nc3ccccc3o1)N2 (stereo unspecified) | inactive | inactive
COc1cccc(C2c3c(ncn(-c4ccc5c(c4)OCO5)c3=N)Oc3ccc4ccccc4c32)c1 (stereo unspecified) | inactive | inactive
Cc1ccc(S(=O)(=O)Nc2cc3c(cc2C(=O)Nc2nc(-c4ccccc4)cs2)OCO3)cc1 | inactive | inactive
N=c1c2c(ccn1CCCc1ccccc1)Oc1ccc3ccccc3c1C2c1ccccc1 (stereo unspecified) | inactive | inactive
N#Cc1nc(Nc2ccc(Br)cc2)nc(NC2CCCC2)n1 | inactive | inactive
COc1cccc(C(=O)Nc2ccc(-c3nc4ccccc4[nH]3)cc2)c1 | inactive | inactive
Oc1cccc2cc(N3CCCC3)cnc12 | inactive | inactive
C=C1C(=O)OC2CC(C)=C(C(C)CCCOC(C)=O)C(OC(=O)CC(C)CC)C12 (stereo unspecified) | inactive | inactive

Compound | Potency [1] | Potency [2]
C=CCSc1nnc(-c2cccc3ccccc23)o1 | inactive | inactive
C=C1CC2OC(=O)C(=C)C2C(OC(=O)/C(C)=C\C)CC2(C)OC1=CC2=O (stereo unspecified) | inactive | inactive
O=C1CCc2cc(S(=O)(=O)Nc3cccc(Cl)c3)ccc2N1 | inactive | inactive
NCCC(=O)Nc1cccc(-c2nn3c(=O)cc(N4CCNCC4)nc3s2)c1 | inactive | inactive
O=[S+]([O-])(Nc1ccc(C2CCNCC2)cc1)c1ccc(NCc2ccc(Cl)cc2O)cc1 | inactive | inactive
Cc1cc2c(s1)c1c(C)nn(Cc3ccc(F)cc3)c(=O)c1n2C | inactive | inactive
COC(=N)c1nc2ccc3ncnc(Nc4ccc(F)cc4Br)c3c2s1 | inactive | inactive
CC(OC(=O)c1ccc(S(C)(=O)=O)c([N+](=O)[O-])c1)C(=O)NC1C2CC3CC(C2)CC1C3 (stereo unspecified) | inactive | inactive
N#Cc1cccc(S(=O)(=O)Nc2cnccc2C(=O)Nc2nc(-c3ccccc3)cs2)c1 | inactive | inactive
CC(=O)Nc1ccc(CNc2ncnc3ccc(-c4c(C)noc4C)cc23)cc1 | inactive | inactive
C=CCc1cccc(CNc2ccc(S(=O)(=O)Nc3nccs3)cc2)c1O | inactive | inactive
CC(C)n1nc(Cc2cccc3ccccc23)c2c(N)ncnc21 | inactive | inactive
O=[N+]([O-])c1ccccc1-c1nc(NCc2ccc(-c3cccnc3)cc2)c2ccccc2n1 | inactive | inactive
O=S1(=O)N=C(Oc2cccc(C(F)(F)F)c2)c2ccccc21 | inactive | inactive
Fc1ccc(Nc2nc(-c3ccncc3Cl)nc3ccccc23)cc1F | inactive | inactive
CCSC1=NS(=O)(=O)c2ccccc21 | inactive | inactive
O=C(O)c1ccc2c(c1)C(=O)N([C@H](Cc1cccc3ccccc13)C(=O)O)C2=O | inactive | inactive
COc1cc(O)c(C(CC(=O)N2CCC(c3ccccc3)CC2)c2ccc(C)cc2)c(OC)c1 (stereo unspecified) | inactive | inactive
CCN(CC)CCn1c(-c2ccccc2)nc2c(NCc3ccccc3)nc(C)nc21 | inactive | inactive
O=C(COC(=O)CNC(=O)c1ccccc1)Nc1cc(C(F)(F)F)ccc1Cl | inactive | inactive
N#Cc1ccccc1Nc1ncc(-c2cccc3ccccc23)o1 | inactive | inactive

Compound | Potency [1] | Potency [2]
Cc1ccnc(NC(=O)N2CCN(c3cccc(C(F)(F)F)c3)CC2)c1 | inactive | inactive
COC(=O)c1ccc(O)c2ncc(NC3CCNCC3)cc12 | inactive | inactive
CN(c1cccc2cccnc12)S(=O)(=O)c1ccccc1 | inactive | inactive
O=C1c2ccccc2C(=O)N1c1cccnc1 | inactive | inactive
O=C(O)c1ccc2c(c1)C(=O)N([C@]1(C(=O)O)CC1c1ccccc1)C2=O (stereo partly specified) | inactive | inactive
CC(C)Oc1ccc(C(=O)Nc2ccc(-c3nc4ccccc4[nH]3)cc2)cc1 | inactive | inactive
O=C1CCc2cc(S(=O)(=O)Nc3cccc(Br)c3)ccc2N1 | inactive | inactive
N#Cc1nc(Nc2ccc(-c3ccccc3)cc2)nc(NC2CCCC2)n1 | inactive | inactive
COc1ccc2nc(-c3cccc(F)c3)sc2c1 | inactive | inactive
Nc1ccc(C(=O)Nc2ccc(-c3nc4ccccc4[nH]3)cc2)cc1Cl | inactive | inactive
N#Cc1ccccc1CNc1nc2ncc(Br)cc2[nH]1 | inactive | inactive
COc1cc(Cl)ccc1C(=O)Nc1nc(-c2ccccc2)cs1 | inactive | inactive
Cc1cc2c(s1)c1cnn(Cc3ccccc3Br)c(=O)c1n2C | inactive | inactive
Cc1cccc(CNc2ncnc3ccc(-c4ccoc4)cc23)c1 | inactive | inactive
CS(=O)(=O)c1ccc(-c2csc(N3CCC(C(N)=O)CC3)n2)cc1 | inactive | inactive
NC(=O)c1ccnc2c(O)cccc12 | inactive | inactive
O=S(=O)(NCC1CC1)c1ccc(Nc2nccc(N3CCCc4cc(O)ccc43)n2)cc1 | inactive | inactive
N#Cc1ccnc(N2C(=O)CC[C@H]2C(=O)N(c2cncc(F)c2)[C@@H](C(=O)NC2CC(F)(F)C2)c2ccccc2Cl)c1 | inactive | inactive
COc1cc(F)c(S(=O)(=O)N2CCCN(S(=O)(=O)c3ccc4c(c3)OCCO4)CC2)c(F)c1 | inactive | inactive
O=C1c2ccc(Nc3ccc(F)cc3F)cc2CCc2ccc(OCC(O)CO)cc21 (stereo unspecified) | inactive | inactive
C=C1C(O)C(O)C2(CC3C(C)=CCC4C(C)(CO)CCCC34C)OC2C1O (stereo unspecified) | inactive | inactive
